# Values joined by “and” are separate entries in the source; they are usually repeats but may differ in a detail not shown here. Identical values can stand only once. Records with an inconclusive call do not appear. Entries that show only a call come without a potency. Unmarked numbers belong to inactive results. Active and inactive are the calls of the source. Calls come from the whole dose curve; as a rule, active = well fitted cell-killing curve with a large enough effect; inconclusive = small, poorly fitted or top-dose-only effect; inactive = no such curve, though single readings can be large or run the other way.
# Test: qHTS of pediatric cancer cell lines to identify multiple opportunities for drug repurposing: Primary screen for OHS-50 cells (AID 1347103); note: nearly all actives have a fitted effect of over 40% in size
# Conditions: OHS-50 osteosarcoma viability, CellTiter-Glo luminescence, 48 h; series mostly up to 57.3 µM; activity change, negative = cytotoxic: at the top concentration
# Summary of the method: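 Cells (500-1,000/well) rested 5 h, then received compounds for 48 h; metabolically active cells were measured by CellTiter-Glo luminescence. Final concentrations spanned up to 46 µM (MIPE, 11-point) or 0.59 nM-46 µM (NPC, 8-point) in primary screens, 11-point in follow-ups.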
# Potency is the fitted concentration of half-maximal effect.
SMILES,Potency,"activity change, negative = cytotoxic [%]"
Cc1cn([C@H]2C[C@H](N=[N+]=[N-])[C@@H](CO)O2)c(=O)[nH]c1=O,inactive,–
CC(C)(Oc1ccc(C2CC2(Cl)Cl)cc1)C(=O)O (stereo not drawn),inactive,–
COc1ccc2c(c1)c(CC(=O)O)c(C)n2C(=O)c1ccc(Cl)cc1,inactive,–
CCOC(=O)Nc1ccc(NCc2ccc(F)cc2)nc1N,inactive,–
C[C@H]1c2cccc(O)c2C(O)=C2C(=O)[C@]3(O)C(O)=C(C(N)=O)C(=O)[C@@H](N(C)C)[C@@H]3[C@@H](O)[C@@H]21,–,-30
NC12CC3CC(CC(C3)C1)C2,inactive,–
CN(C)CCC=C1c2ccccc2C=Cc2ccccc21,27.6 µM (active),–
CN1C(C(=O)Nc2ccccn2)=C(O)c2ccccc2S1(=O)=O,–,2.96
CC(CCc1ccc(O)cc1)NCCc1ccc(O)c(O)c1 (stereo not drawn),–,-29.9
OCCN(CCO)c1nc(N2CCCCC2)c2nc(N(CCO)CCO)nc(N3CCCCC3)c2n1,21.7 µM (active),–
Cc1cn([C@H]2C=C[C@@H](CO)O2)c(=O)[nH]c1=O,inactive,–
COc1ccc2[nH]cc(CCNC(C)=O)c2c1,inactive,–
COc1ccccc1OCC(O)CN1CCN(CC(=O)Nc2c(C)cccc2C)CC1 (stereo not drawn),inactive,–
C[C@](N)(Cc1ccc(O)c(O)c1)C(=O)O,inactive,–
CC(C)C(=O)Nc1ccc([N+](=O)[O-])c(C(F)(F)F)c1,24.6 µM (active) and 432 nM (active),–
CC(C(=O)O)c1cccc(C(=O)c2ccccc2)c1 (stereo not drawn),inactive,–
CC1COc2c(N3CCN(C)CC3)c(F)cc3c(=O)c(C(=O)O)cn1c23 (stereo not drawn),inactive,–
Cn1c(=O)c2[nH]cnc2n(C)c1=O,inactive,–

# Reference: PubChem BioAssay (NCATS)
